# Test results as given in PubChem BioAssay (NCATS).
# Records with an inconclusive call do not appear. Where a call stands in place of a potency, no number is given. Values without a mark were called inactive. The source made the active and inactive calls. Unless noted, calls come from the whole dose curve; as a rule, active = well fitted curve in the direction sought with a large enough effect; inconclusive = small, poorly fitted or top-dose-only effect, or another doubt; inactive = no such curve, though single readings can be large; an effect the other way counts as inactive or inconclusive.
# Key:
# [1] = target: ATP-dependent 6-phosphofructokinase (Trypanosoma brucei brucei) (UniProt O15648); experiment: qHTS Assay to Find Inhibitors of T. brucei phosphofructokinase: hit validation (AID 492961);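 note: luminescence reports ADP formed as PFK phosphorylates fructose-6-phosphate with ATP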
# In short: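 In this biochemical qHTS validation, titrated compounds were tested against 1.25 nM PFK with 0.1 mM ATP and 0.5 mM F6P. Percent activity came from controls lacking or containing enzyme.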
# [2] = target: Ubiquitin carboxyl-terminal hydrolase 1 (Homo sapiens) (UniProt O94782); experiment: Inhibitors of USP1/UAF1: Pilot qHTS (AID 504865);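 note: rhodamine fluorescence freed from ubiquitin-rhodamine substrate followed over time; top concentration of the series differs between compounds; nearly all actives have a fitted effect of over 35% in size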
# In short: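 USP1/UAF1 complex at 1 nM preincubated 15 min at room temperature with compound, then Ub-Rho substrate added at 150 nM final. Fluorescence (480/540 nm) read kinetically in 50 mM HEPES pH 7.8, 0.5 mM EDTA, 1 mM TCEP, 0.1 mg/ml BSA, 0.01% Tween-20.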
# [3] = target: Luciferin 4-monooxygenase (Photinus pyralis) (UniProt P08659); experiment: Biochemical firefly luciferase enzyme assay for NPC (AID 624030); note: potency is the fitted concentration of half-maximal effect; nearly all actives have a fitted effect of over 70% in size
# In short: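 Direct inhibition of firefly luciferase enzyme (10 nM final, 50 mM Tris Acetate) assessed by luminescence within 5 minutes. Percent activity scaled between DMSO and PTC124 positive control, with concentration-effect curves classified by fit quality and response.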
# [4] = S16 Schwann cell PMP22 intronic element firefly luciferase assay (AID 624032); note: nearly all actives have a fitted effect of over 30% in size
# In short: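 Luciferase reporter of PMP22 intronic-element expression in stably transfected S16 rat Schwann cells, read by ONE-Glo luminescence after 24 h compound exposure at 37 C. Activity scaled between DMSO (0%) and positive-control PTC124; concentration-effect curves quality-classified.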
# [5] = target: Cytochrome P450 2C9 (Homo sapiens) (UniProt P11712); experiment: Cytochrome P450 family 2 subfamily C member 9 (CYP2C9) small molecule antagonists: luciferase biochemical (cell-free) qHTS assay (AID 1645842; active = well fitted curve in the direction sought with a large enough effect in the repeat runs; an effect the other way counts as inactive or inconclusive; note: nearly all actives have a fitted effect of over 55% in size)
# In short: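 P450-Glo CYP2C9 system: proluciferin substrate with enzyme in mix containing 0.4% BSA, 10 min at room temperature, then NADPH regeneration solution added and incubated 1 h at 37C. Detection reagent stopped reaction; luminescence read after 20 min as RLU.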
# [6] = NCATS anti-infectives library activity on HEK293 viability as a counter-qHTS vs the C. elegans viability qHTS (AID 1745854)
# In short: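 Cytotoxicity counter-screen to a worm viability qHTS: CellTiter-Glo luminescence read 10 min after reagent addition. Compounds (final up to 41.7 uM, a 1:5 dilution series) incubated 24 hr at 37C with 1,500 HEK293 cells per well; digitonin control.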
# [7] = target: Phospholipid hydroperoxide glutathione peroxidase GPX4 (Homo sapiens) (UniProt P36969); experiment: Primary qHTS Assay for Inhibitors of Recombinant Selenoprotein Glutathione Peroxidase 4 (GPX4) (AID 1845192); note: nearly all actives have a fitted effect of over 65% in size
# In short: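 NADPH consumption followed by fluorescence at 340/450 nm, t=0 and after 15 min at room temperature. Reaction started with cumene hydroperoxide (0.5 mM final) after 30 min compound–GPX4 preincubation; final 200 nM GPX4, 100 nM GR, 1 mM GSH, 0.5 mM NADPH.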
# [8] = qHTS profiling for inhibitors of Plasmodium falciparum proliferation (AID 504749); note: nearly all actives have a fitted effect of over 60% in size; conditions: P. falciparum in erythrocytes, SYBR Green DNA, 72 h, at 28.7 µM (top of the series)
# In short: (§1)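 SYBR Green fluorescence of parasite DNA, read after lysis and overnight dark incubation, measured growth over 72 h in erythrocyte culture at 0.3% parasitemia and 2.5% hematocrit. Data normalised to DMSO and 0.29 uM artemisinin, with plate-drift correction.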
# 3D7 = experiment: as above; conditions: P. falciparum in erythrocytes, SYBR Green DNA, 72 h; series mostly up to 12.8 µM
# In short: as §1
# 7G8 = experiment: as above; conditions: P. falciparum in erythrocytes, SYBR Green DNA, 72 h; series mostly up to 12.8 µM
# In short: as §1
# AA1029 = experiment: as above; conditions: P. falciparum in erythrocytes, SYBR Green DNA, 72 h; series mostly up to 12.8 µM
# In short: as §1
# AS120 = experiment: as above; conditions: P. falciparum in erythrocytes, SYBR Green DNA, 72 h; series mostly up to 12.8 µM
# In short: as §1
# ATS189 = experiment: as above; conditions: P. falciparum in erythrocytes, SYBR Green DNA, 72 h; series mostly up to 12.8 µM
# In short: as §1
# C2A = experiment: as above; conditions: P. falciparum in erythrocytes, SYBR Green DNA, 72 h; series mostly up to 12.8 µM
# In short: as §1
# CP185 = experiment: as above; conditions: P. falciparum in erythrocytes, SYBR Green DNA, 72 h; series mostly up to 12.8 µM
# In short: as §1
# CP191 = experiment: as above; conditions: P. falciparum in erythrocytes, SYBR Green DNA, 72 h; series mostly up to 12.8 µM
# In short: as §1
# CP192 = experiment: as above; conditions: P. falciparum in erythrocytes, SYBR Green DNA, 72 h; series mostly up to 12.8 µM
# In short: as §1
# CP194 = experiment: as above; conditions: P. falciparum in erythrocytes, SYBR Green DNA, 72 h; series mostly up to 12.8 µM
# In short: as §1
# CP201 = experiment: as above; conditions: P. falciparum in erythrocytes, SYBR Green DNA, 72 h; series mostly up to 12.8 µM
# In short: as §1
# CP203 = experiment: as above; conditions: P. falciparum in erythrocytes, SYBR Green DNA, 72 h; series mostly up to 12.8 µM
# In short: as §1
# CP211 = experiment: as above; conditions: P. falciparum in erythrocytes, SYBR Green DNA, 72 h; series mostly up to 12.8 µM
# In short: as §1
# CP215 = experiment: as above; conditions: P. falciparum in erythrocytes, SYBR Green DNA, 72 h; series mostly up to 12.8 µM
# In short: as §1
# CP217 = experiment: as above; conditions: P. falciparum in erythrocytes, SYBR Green DNA, 72 h; series mostly up to 12.8 µM
# In short: as §1
# CP237 = experiment: as above; conditions: P. falciparum in erythrocytes, SYBR Green DNA, 72 h; series mostly up to 12.8 µM
# In short: as §1
# CP238 = experiment: as above; conditions: P. falciparum in erythrocytes, SYBR Green DNA, 72 h; series mostly up to 12.8 µM
# In short: as §1
# CP247 = experiment: as above; conditions: P. falciparum in erythrocytes, SYBR Green DNA, 72 h; series mostly up to 12.8 µM
# In short: as §1
# CP250 = experiment: as above; conditions: P. falciparum in erythrocytes, SYBR Green DNA, 72 h; series mostly up to 12.8 µM
# In short: as §1
# CP252 = experiment: as above; conditions: P. falciparum in erythrocytes, SYBR Green DNA, 72 h; series mostly up to 12.8 µM
# In short: as §1
# CP256 = experiment: as above; conditions: P. falciparum in erythrocytes, SYBR Green DNA, 72 h; series mostly up to 12.8 µM
# In short: as §1
# CP260 = experiment: as above; conditions: P. falciparum in erythrocytes, SYBR Green DNA, 72 h; series mostly up to 12.8 µM
# In short: as §1
# CP262 = experiment: as above; conditions: P. falciparum in erythrocytes, SYBR Green DNA, 72 h; series mostly up to 12.8 µM
# In short: as §1
# CP265 = experiment: as above; conditions: P. falciparum in erythrocytes, SYBR Green DNA, 72 h; series mostly up to 12.8 µM
# In short: as §1
# Chain of ATP-dependent 6-phosphofructokinase (Trypanosoma brucei brucei) (O15648 whole entry, looked up): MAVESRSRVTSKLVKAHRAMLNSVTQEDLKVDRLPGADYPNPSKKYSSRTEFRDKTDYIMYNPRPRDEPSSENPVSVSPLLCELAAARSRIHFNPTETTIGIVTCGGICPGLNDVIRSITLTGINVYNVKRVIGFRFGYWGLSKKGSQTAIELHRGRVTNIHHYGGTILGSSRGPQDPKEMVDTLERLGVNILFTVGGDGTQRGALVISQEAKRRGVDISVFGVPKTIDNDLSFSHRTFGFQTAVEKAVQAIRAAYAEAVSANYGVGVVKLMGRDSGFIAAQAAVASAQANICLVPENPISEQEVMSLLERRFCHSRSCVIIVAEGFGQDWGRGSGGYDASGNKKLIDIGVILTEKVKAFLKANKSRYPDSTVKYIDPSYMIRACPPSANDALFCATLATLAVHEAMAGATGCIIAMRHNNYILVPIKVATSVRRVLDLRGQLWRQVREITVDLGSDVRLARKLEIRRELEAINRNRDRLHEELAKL
# Chain of Cytochrome P450 2C9 (Homo sapiens) (P11712 whole entry, looked up): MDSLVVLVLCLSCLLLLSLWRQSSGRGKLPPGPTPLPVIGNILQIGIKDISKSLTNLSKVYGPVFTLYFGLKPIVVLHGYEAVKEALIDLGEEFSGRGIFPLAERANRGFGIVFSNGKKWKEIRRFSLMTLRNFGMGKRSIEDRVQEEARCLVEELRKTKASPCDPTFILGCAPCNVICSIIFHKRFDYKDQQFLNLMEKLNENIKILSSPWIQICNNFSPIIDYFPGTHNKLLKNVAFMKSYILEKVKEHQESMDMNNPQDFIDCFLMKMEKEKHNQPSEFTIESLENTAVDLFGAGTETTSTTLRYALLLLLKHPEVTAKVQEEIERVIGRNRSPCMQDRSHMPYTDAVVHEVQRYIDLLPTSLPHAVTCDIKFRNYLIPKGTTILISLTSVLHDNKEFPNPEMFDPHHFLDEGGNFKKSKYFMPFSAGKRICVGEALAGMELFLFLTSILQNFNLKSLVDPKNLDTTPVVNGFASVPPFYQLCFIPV
# Chain of Phospholipid hydroperoxide glutathione peroxidase GPX4 (Homo sapiens) (P36969 whole entry, looked up): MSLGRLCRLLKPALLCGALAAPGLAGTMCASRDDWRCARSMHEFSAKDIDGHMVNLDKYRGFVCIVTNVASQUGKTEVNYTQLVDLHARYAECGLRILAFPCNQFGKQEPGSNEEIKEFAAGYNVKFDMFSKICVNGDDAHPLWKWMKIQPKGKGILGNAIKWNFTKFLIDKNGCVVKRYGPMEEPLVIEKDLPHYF
# Chain of Ubiquitin carboxyl-terminal hydrolase 1 (Homo sapiens) (O94782 whole entry, looked up): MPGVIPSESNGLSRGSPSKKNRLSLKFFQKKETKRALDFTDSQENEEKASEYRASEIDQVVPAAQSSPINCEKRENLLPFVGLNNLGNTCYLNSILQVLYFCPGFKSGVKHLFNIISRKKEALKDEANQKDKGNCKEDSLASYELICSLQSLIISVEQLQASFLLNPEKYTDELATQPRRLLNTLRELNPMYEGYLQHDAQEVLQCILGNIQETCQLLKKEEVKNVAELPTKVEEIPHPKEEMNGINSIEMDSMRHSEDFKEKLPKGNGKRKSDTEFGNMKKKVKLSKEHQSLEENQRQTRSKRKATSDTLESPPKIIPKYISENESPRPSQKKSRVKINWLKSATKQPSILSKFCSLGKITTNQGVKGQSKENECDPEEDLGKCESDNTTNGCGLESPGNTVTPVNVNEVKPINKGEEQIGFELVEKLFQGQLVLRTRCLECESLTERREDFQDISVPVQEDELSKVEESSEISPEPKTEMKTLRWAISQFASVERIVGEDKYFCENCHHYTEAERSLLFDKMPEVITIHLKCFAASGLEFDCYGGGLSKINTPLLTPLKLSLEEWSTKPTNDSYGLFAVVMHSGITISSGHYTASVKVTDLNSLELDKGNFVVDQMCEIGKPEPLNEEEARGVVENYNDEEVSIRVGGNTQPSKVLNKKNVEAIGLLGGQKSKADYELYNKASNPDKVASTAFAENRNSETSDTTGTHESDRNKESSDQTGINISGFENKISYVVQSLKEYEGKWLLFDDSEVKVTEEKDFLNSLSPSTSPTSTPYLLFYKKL
# Chain of Luciferin 4-monooxygenase (Photinus pyralis) (P08659 whole entry, looked up): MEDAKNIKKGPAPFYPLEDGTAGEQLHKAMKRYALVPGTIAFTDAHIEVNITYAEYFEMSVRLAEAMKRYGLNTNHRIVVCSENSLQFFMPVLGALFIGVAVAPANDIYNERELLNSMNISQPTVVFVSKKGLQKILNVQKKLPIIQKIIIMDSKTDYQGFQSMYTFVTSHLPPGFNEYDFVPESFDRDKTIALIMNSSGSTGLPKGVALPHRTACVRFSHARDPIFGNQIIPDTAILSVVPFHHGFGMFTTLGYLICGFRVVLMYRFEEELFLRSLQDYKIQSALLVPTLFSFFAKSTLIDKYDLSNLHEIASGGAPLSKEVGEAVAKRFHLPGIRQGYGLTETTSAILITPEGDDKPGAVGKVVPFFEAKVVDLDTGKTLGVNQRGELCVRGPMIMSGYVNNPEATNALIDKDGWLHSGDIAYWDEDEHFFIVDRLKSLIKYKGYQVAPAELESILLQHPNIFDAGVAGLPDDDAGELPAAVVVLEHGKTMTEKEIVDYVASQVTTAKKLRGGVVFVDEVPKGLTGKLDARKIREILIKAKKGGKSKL
structure (smiles),measurement,setting,value
Nc1nc(NC2CC2)c2ncn([C@H]3C=C[C@@H](CO)C3)c2n1,outcome,[1],inactive
same,Potency,[2],inactive
same,Potency,[3],11.4 µM (active)
same,Potency,[4],inactive
same,Potency,[5],inactive
same,outcome,[6],inactive
same,Potency,[7],inactive
same,"activity, negative = inhibition",[8]; parasite line A,8.14%
same,"activity, negative = inhibition",[8]; parasite line B,1.25%
same,Potency,3D7,inactive
same,Potency,7G8,inactive
same,Potency,AA1029,inactive
same,Potency,AS120,inactive
same,Potency,ATS189,inactive
same,Potency,C2A,inactive
same,Potency,CP185,inactive
same,Potency,CP191,inactive
same,Potency,CP192,inactive
same,Potency,CP194,inactive
same,Potency,CP201,inactive
same,Potency,CP203,inactive
same,Potency,CP211,inactive
same,Potency,CP215,inactive
same,Potency,CP217,inactive
same,Potency,CP237,inactive
same,Potency,CP238,inactive
same,Potency,CP247,inactive
same,Potency,CP250,inactive
same,Potency,CP252,inactive
same,Potency,CP256,inactive
same,Potency,CP260,inactive
same,Potency,CP262,inactive
same,Potency,CP265,inactive
